Assays:
Experiment in all cases: PBM binding z-score (relative to random genomic background probes); higher = stronger binding; sequences stand for … in GC…GCGATTGACAGCGTAGAATGAAGG
[1] = system: RARb homodimer (NR concentration 270 nM)
Procedure, shortened: (§1)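 Binding z-scores take random background probes as their reference. They come from custom Agilent 4×180K protein-binding microarrays incubated 1 h with ligand-free nuclear receptor dimers, with antibodies against each partner (one per run) detecting binding. Scanned fluorescence was regression-normalized.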

[2] = system: RARg:RXRa (NR concentration 270 nM, RXRa partner concentration 90 nM)
Procedure, shortened: as §1

[3] = system: RARg homodimer (NR concentration 270 nM)
Procedure, shortened: as §1

[4] = system: RXRa DBDmut IVT, anti-RXR (DBD mutation: RXRa K156A/R161A, NR concentration 90 nM)
Procedure, shortened: as §1

[5] = system: RXRa homodimer (NR concentration 180 nM)
Procedure, shortened: as §1

[6] = system: THRa:RXRa (NR concentration 90 nM, RXRa partner concentration 90 nM)
Procedure, shortened: as §1

[7] = system: THRa homodimer (NR concentration 90 nM)
Procedure, shortened: as §1

[8] = system: VDR:RXRa (NR concentration 270 nM, RXRa partner concentration 90 nM)
Procedure, shortened: as §1

[9] = system: VDR homodimer (NR concentration 270 nM)
Procedure, shortened: as §1

| Sequence | PBM binding z-score [1] | PBM binding z-score [2] | PBM binding z-score [3] | PBM binding z-score [4] | PBM binding z-score [5] | PBM binding z-score [6] | PBM binding z-score [7] | PBM binding z-score [8] | PBM binding z-score [9] |
| --- | --- | --- | --- | --- | --- | --- | --- | --- | --- |
| TGGAGTAGGTTAGGGGCATTCAGAATGGCGTCGA | 1.6 | 0.847 | 0.846 | -0.404 | 0.803 | 1.51 | 1.06 | 1.05 | 1.57 |
| TTATCAAGGTGAAGGTCGTTGATCCCTCTGTAGA | 1.82 | 1.55 | 1.33 | 0.598 | 1.89 | 2.68 | 1.3 | 1.55 | 1.23 |
| CCGACTGGGGCAAGGTTACCGTAACGCACAGCCA | 1.39 | 1.08 | 1.28 | -0.694 | 1.04 | 1.22 | 0.42 | -0.0549 | -0.25 |
| TCTAGTTGGTCGAAGGTCACACACTCGAAATGCG | 3.99 | 4.39 | 3.86 | 1.37 | 4.15 | 3.07 | 1.83 | 3.37 | 1.97 |
| CGTACTAGGTCAGAACAGGACAGTGAAGGATGAT | 2.2 | 2.5 | 3.38 | 0.907 | 0.946 | 3.33 | 0.353 | 0.861 | 0.141 |
| ACTCGGAGGACAAAGGTCAGAGATACGCCAGTGA | 4.52 | 6.21 | 5.31 | 1.01 | 5.52 | 3.61 | 0.755 | 3.38 | 1.56 |
| AATACAGGGTCATCGTATGCCAGAGTACGCACAG | 3.1 | 5.61 | 4.95 | 3.42 | 6.33 | 3.67 | 1.21 | 5.08 | 3.64 |
| CGAAATAGGTCATTGACAGGACAGTGAATAGTAA | 3.34 | 5.81 | 4.98 | 2.23 | 4.21 | 3.01 | 0.329 | 3.26 | 1.15 |
| CGAACTAGGTCATTGACAGGACAGTCAATAGTAA | 2.6 | 4.51 | 4.14 | 2.45 | 2.29 | 2.83 | 0.652 | 2.29 | 1.07 |
| CCAGACAGGTGGGAAGGTAACTCAGCCTCGATTA | 0.465 | -0.192 | -0.24 | -0.499 | -0.186 | -0.392 | 0.393 | -0.285 | -0.38 |
| GTTCGGAGGACAAGGTCAGAGCTTTGTCCGTAGA | 2.99 | 2.91 | 3.51 | 0.7 | 1.91 | 3.06 | 1.52 | 1.42 | 0.65 |
| CCGTCTGGGGCAGAAAGGTTACCATACCATCCGG | 2.03 | 1.36 | 0.979 | -0.795 | 1.37 | 0.782 | -0.335 | 0.809 | -0.377 |
| ATAGGTAGGTTATCGGGTCATTCAGTTTGCGCAT | 3.33 | 3.46 | 2.72 | 1.53 | 3.29 | 3.41 | 3.2 | 5.32 | 4.02 |
| ATCTCTAGGTAAGACTCAATTCAGTGAAGAACGC | 0.0312 | 0.0724 | 0.455 | 0.244 | 0.0675 | 0.381 | 0.522 | 0.199 | 0.603 |
| TCTCGGAGGACACGAAAGGTCAGCGCTCGACATC | 4.96 | 5.25 | 6.15 | 1.39 | 4.52 | 3.89 | 1.76 | 3.67 | 1.13 |
| TCTGCTAGGTCAACAATGGTCAGCTAATCTGCTA | 3.37 | 4.13 | 4.92 | 1.33 | 2.64 | 3.08 | 0.805 | 1.84 | -0.0461 |
